Measured values reported in publication PMC5700166.

What was measured:
[1] = target: T1, GST-Nv-NF-kB (Ser allele) (Nematostella vectensis, UniProt A7UNT2 2-411); test: protein-binding microarray (PBM); PBM: ~300 nM protein, 6 mM HEPES pH 7.8, 80 mM KCl, 0.5 mM EDTA, 0.5 mM EGTA, 6% glycerol, 35 ng/ul poly-dIdC, 1% milk, 1 h, room temperature; Ap Aiptasia and Nv Nematostella (sea anemones) / Co Capsaspora / Aq Amphimedon (sponge) / Dm Drosophila / Hu human; RHD is the Rel homology domain; high values mean tight binding; details: dsDNA, one strand shown
T1 sequence: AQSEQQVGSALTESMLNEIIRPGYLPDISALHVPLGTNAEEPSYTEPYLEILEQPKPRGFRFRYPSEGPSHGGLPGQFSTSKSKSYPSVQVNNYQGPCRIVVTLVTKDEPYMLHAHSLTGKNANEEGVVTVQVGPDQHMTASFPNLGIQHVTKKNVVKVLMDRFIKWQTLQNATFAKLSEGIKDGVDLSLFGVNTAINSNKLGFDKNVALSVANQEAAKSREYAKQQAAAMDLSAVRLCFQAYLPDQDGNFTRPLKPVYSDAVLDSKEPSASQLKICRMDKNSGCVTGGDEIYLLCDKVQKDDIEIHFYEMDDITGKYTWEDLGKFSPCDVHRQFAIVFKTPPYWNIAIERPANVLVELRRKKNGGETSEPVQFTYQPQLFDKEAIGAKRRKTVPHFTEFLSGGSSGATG

[2] = target: GST-Hu-p50 (Homo sapiens, UniProt P19838 7-356); test: as above; details: dsDNA, one strand shown
Sequence of GST-Hu-p50 (P19838 7-356): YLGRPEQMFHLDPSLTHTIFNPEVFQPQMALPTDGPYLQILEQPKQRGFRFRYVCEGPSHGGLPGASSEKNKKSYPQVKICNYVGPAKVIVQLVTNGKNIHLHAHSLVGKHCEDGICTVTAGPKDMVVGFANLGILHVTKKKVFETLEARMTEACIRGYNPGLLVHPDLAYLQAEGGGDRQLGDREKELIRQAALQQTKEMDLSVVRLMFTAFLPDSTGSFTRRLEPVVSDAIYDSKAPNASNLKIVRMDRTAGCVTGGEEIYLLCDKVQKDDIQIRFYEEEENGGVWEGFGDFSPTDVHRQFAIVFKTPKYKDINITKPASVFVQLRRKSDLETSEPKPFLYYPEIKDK

Row | Sequence | binding signal [1] [z-score] | binding signal [2] [z-score]
1 | CCGATTAACATCAAATTCCCAGATGATGTTAATCGGGTCTTGATTCGCTTGACGCTGCTG | 3.83 | 2.58
2 | CCGATTAACATCAAAGCATTCCCTGATGTTAATCGGGTCTTGATTCGCTTGACGCTGCTG | 2.52 | 2.12
3 | CCGATTAACATCAAGGGGGGTGGTGATGTTAATCGGGTCTTGATTCGCTTGACGCTGCTG | 4.43 | 4.27
4 | CCGATTAACATCAAATTTTCCCATGATGTTAATCGGGTCTTGATTCGCTTGACGCTGCTG | 6.42 | 4.19
5 | CCGATTAACATCAGGGACACCCCTGATGTTAATCGGGTCTTGATTCGCTTGACGCTGCTG | 3.24 | 4.03
6 | CCGATTAACATCAAAAAAATTTCTGATGTTAATCGGGTCTTGATTCGCTTGACGCTGCTG | 1.35 | 1.66
7 | CCGATTAACATCAGGAATCCCTATGATGTTAATCGGGTCTTGATTCGCTTGACGCTGCTG | 1.72 | 1.89
8 | CCGATTAACATCAATTCCCAACATGATGTTAATCGGGTCTTGATTCGCTTGACGCTGCTG | 1.63 | 1.56
9 | CCGATTAACATCAAAAAACCGTTTGATGTTAATCGGGTCTTGATTCGCTTGACGCTGCTG | 2.22 | 1.52
10 | CCGATTAACATCAGGGGTTTAACTGATGTTAATCGGGTCTTGATTCGCTTGACGCTGCTG | 1.69 | 3.05
11 | CCGATTAACATCAAAAATCACCCTGATGTTAATCGGGTCTTGATTCGCTTGACGCTGCTG | 3.82 | 4.76
12 | CCGATTAACATCAGGGCCCCCCCTGATGTTAATCGGGTCTTGATTCGCTTGACGCTGCTG | 3.34 | 4.39
13 | CCGATTAACATCAGGAGTTTCCCTGATGTTAATCGGGTCTTGATTCGCTTGACGCTGCTG | 4.67 | 4.81
14 | CCGATTAACATCATGGGAAAAAATGATGTTAATCGGGTCTTGATTCGCTTGACGCTGCTG | 5.03 | 3.83
15 | CCGATTAACATCAACCACCCCCCTGATGTTAATCGGGTCTTGATTCGCTTGACGCTGCTG | 3.31 | 4.14
16 | CCGATTAACATCAGGGAAATAAATGATGTTAATCGGGTCTTGATTCGCTTGACGCTGCTG | 4.6 | 3.23
17 | CCGATTAACATCAGGGATATTTATGATGTTAATCGGGTCTTGATTCGCTTGACGCTGCTG | 2.29 | 2.35
18 | CCGATTAACATCAGACATTCCCATGATGTTAATCGGGTCTTGATTCGCTTGACGCTGCTG | 2.32 | 1.02
19 | CCGATTAACATCACGAAAATCCCTGATGTTAATCGGGTCTTGATTCGCTTGACGCTGCTG | 4.09 | 4.05
20 | CCGATTAACATCAGGGGGGGACCTGATGTTAATCGGGTCTTGATTCGCTTGACGCTGCTG | 3.87 | 3.99
21 | CCGATTAACATCAGGGCGTCCCCTGATGTTAATCGGGTCTTGATTCGCTTGACGCTGCTG | 4.47 | 4.86
22 | CCGATTAACATCAACAGGGAAAATGATGTTAATCGGGTCTTGATTCGCTTGACGCTGCTG | 5.98 | 3.34
23 | CCGATTAACATCAAGTACTTCCCTGATGTTAATCGGGTCTTGATTCGCTTGACGCTGCTG | 1.34 | 1.17
24 | CCGATTAACATCAGGGGTATAACTGATGTTAATCGGGTCTTGATTCGCTTGACGCTGCTG | 1.03 | 1.68
25 | CCGATTAACATCAGGGAGTTACCTGATGTTAATCGGGTCTTGATTCGCTTGACGCTGCTG | 3.21 | 3.85

Row | Sequence | binding signal [1] [z-score] | binding signal [2] [z-score]
26 | CCGATTAACATCAGGGGGGGTTATGATGTTAATCGGGTCTTGATTCGCTTGACGCTGCTG | 4.34 | 4.91
27 | CCGATTAACATCACCCGTTTCCCTGATGTTAATCGGGTCTTGATTCGCTTGACGCTGCTG | 4.29 | 2.75
28 | CCGATTAACATCAACCCTCCCCCTGATGTTAATCGGGTCTTGATTCGCTTGACGCTGCTG | 3.85 | 3.3
29 | CCGATTAACATCAGGCTTTTCCCTGATGTTAATCGGGTCTTGATTCGCTTGACGCTGCTG | 4.44 | 3.4
30 | CCGATTAACATCAGAATATTCCCTGATGTTAATCGGGTCTTGATTCGCTTGACGCTGCTG | 5.76 | 3.75
31 | CCGATTAACATCAGGGAAACCACTGATGTTAATCGGGTCTTGATTCGCTTGACGCTGCTG | 4.02 | 3.94
32 | CCGATTAACATCAGGGAATTGTATGATGTTAATCGGGTCTTGATTCGCTTGACGCTGCTG | 4.84 | 3.41
33 | CCGATTAACATCAAAAAAATACCTGATGTTAATCGGGTCTTGATTCGCTTGACGCTGCTG | 4.89 | 3.43
34 | CCGATTAACATCAATCTACCCCCTGATGTTAATCGGGTCTTGATTCGCTTGACGCTGCTG | 4.13 | 4.39
35 | CCGATTAACATCAGAACTTTCCCTGATGTTAATCGGGTCTTGATTCGCTTGACGCTGCTG | 5.58 | 4.94
36 | CCGATTAACATCACCGAATTTCCTGATGTTAATCGGGTCTTGATTCGCTTGACGCTGCTG | 1.32 | 2.56
37 | CCGATTAACATCAGGGAACTCCATGATGTTAATCGGGTCTTGATTCGCTTGACGCTGCTG | 1.24 | 1.7
38 | CCGATTAACATCATTGTCCCTTCTGATGTTAATCGGGTCTTGATTCGCTTGACGCTGCTG | 3.35 | 1.99
39 | CCGATTAACATCACCCACTTCCCTGATGTTAATCGGGTCTTGATTCGCTTGACGCTGCTG | 2.13 | 1.86
40 | CCGATTAACATCAAATTCCCAGTTGATGTTAATCGGGTCTTGATTCGCTTGACGCTGCTG | 3.92 | 2.85
41 | CCGATTAACATCAACCCCCGGCTTGATGTTAATCGGGTCTTGATTCGCTTGACGCTGCTG | 2.23 | 3.29
42 | CCGATTAACATCAAGCACCCCCTTGATGTTAATCGGGTCTTGATTCGCTTGACGCTGCTG | 4.85 | 4.55
43 | CCGATTAACATCAAACAAACCCCTGATGTTAATCGGGTCTTGATTCGCTTGACGCTGCTG | 2.48 | 3.95
44 | CCGATTAACATCAGGGGTCCCCATGATGTTAATCGGGTCTTGATTCGCTTGACGCTGCTG | 1.95 | 2.54
45 | CCGATTAACATCAGGGGGGACAATGATGTTAATCGGGTCTTGATTCGCTTGACGCTGCTG | 4.45 | 3.69
46 | CCGATTAACATCACGGGGAGTCCTGATGTTAATCGGGTCTTGATTCGCTTGACGCTGCTG | 4.29 | 3.39
47 | CCGATTAACATCAGACAATTCCCTGATGTTAATCGGGTCTTGATTCGCTTGACGCTGCTG | 4.51 | 4.15
48 | CCGATTAACATCAAATTCCCAGCTGATGTTAATCGGGTCTTGATTCGCTTGACGCTGCTG | 3.85 | 2.81
49 | CCGATTAACATCAAAAAAAGTACTGATGTTAATCGGGTCTTGATTCGCTTGACGCTGCTG | 1.16 | 1.52
50 | CCGATTAACATCACTTTACCCCCTGATGTTAATCGGGTCTTGATTCGCTTGACGCTGCTG | 4.4 | 3.42

Row | Sequence | binding signal [1] [z-score] | binding signal [2] [z-score]
51 | CCGATTAACATCAGATTCTCCCCTGATGTTAATCGGGTCTTGATTCGCTTGACGCTGCTG | 6.01 | 4.4
52 | CCGATTAACATCAGGGGTTCCACTGATGTTAATCGGGTCTTGATTCGCTTGACGCTGCTG | 1.62 | 2.51
53 | CCGATTAACATCACGGGAGTTCCTGATGTTAATCGGGTCTTGATTCGCTTGACGCTGCTG | 1.6 | 2.24
54 | CCGATTAACATCAATAAATACCCTGATGTTAATCGGGTCTTGATTCGCTTGACGCTGCTG | 6.32 | 5.25
55 | CCGATTAACATCACGGAATACCCTGATGTTAATCGGGTCTTGATTCGCTTGACGCTGCTG | 3.97 | 3.41
56 | CCGATTAACATCAAGGAATTACCTGATGTTAATCGGGTCTTGATTCGCTTGACGCTGCTG | 4.05 | 2.25
57 | CCGATTAACATCAGCACCCCCCCTGATGTTAATCGGGTCTTGATTCGCTTGACGCTGCTG | 3.4 | 4.3
58 | CCGATTAACATCAGGGGGTAAAATGATGTTAATCGGGTCTTGATTCGCTTGACGCTGCTG | 6.35 | 4.51
59 | CCGATTAACATCAACGGGAATTCTGATGTTAATCGGGTCTTGATTCGCTTGACGCTGCTG | 5.37 | 3.82
60 | CCGATTAACATCAGAAATCTCCCTGATGTTAATCGGGTCTTGATTCGCTTGACGCTGCTG | 4.16 | 4.42
61 | CCGATTAACATCAGGTACTTCCATGATGTTAATCGGGTCTTGATTCGCTTGACGCTGCTG | 5.91 | 2.98
62 | CCGATTAACATCAGGGGGGCACCTGATGTTAATCGGGTCTTGATTCGCTTGACGCTGCTG | 2 | 3.33
63 | CCGATTAACATCAGGGGGTCTACTGATGTTAATCGGGTCTTGATTCGCTTGACGCTGCTG | 2.55 | 3.36
64 | CCGATTAACATCAACTCGGGAAATGATGTTAATCGGGTCTTGATTCGCTTGACGCTGCTG | 2.66 | 1.46
65 | CCGATTAACATCAGAATAACCCCTGATGTTAATCGGGTCTTGATTCGCTTGACGCTGCTG | 3.11 | 4.22
66 | CCGATTAACATCAGGGGGTACCCTGATGTTAATCGGGTCTTGATTCGCTTGACGCTGCTG | 4.11 | 4.44
67 | CCGATTAACATCAACTTTCCCAGTGATGTTAATCGGGTCTTGATTCGCTTGACGCTGCTG | 1.7 | 1.59
68 | CCGATTAACATCAGGGAAAGGTATGATGTTAATCGGGTCTTGATTCGCTTGACGCTGCTG | 3.34 | 2.11
69 | CCGATTAACATCAGAAAATGCCCTGATGTTAATCGGGTCTTGATTCGCTTGACGCTGCTG | 1.55 | 2.79
70 | CCGATTAACATCAGGGAAACTCATGATGTTAATCGGGTCTTGATTCGCTTGACGCTGCTG | 4.62 | 3.13
71 | CCGATTAACATCAGGATAATCCCTGATGTTAATCGGGTCTTGATTCGCTTGACGCTGCTG | 1.62 | 2.15
72 | CCGATTAACATCAGGGAATCCACTGATGTTAATCGGGTCTTGATTCGCTTGACGCTGCTG | 3.63 | 2.79
73 | CCGATTAACATCAGGGATAACCCTGATGTTAATCGGGTCTTGATTCGCTTGACGCTGCTG | 1.1 | 2.62
